Data: the supplement of paper PMC13380429

Test system: Vero E6 infected with SARS-CoV-2
Experiment: inhibition of SARS-CoV-2 cytopathic effect; higher = more antiviral protection, active = above 15
Details: 48 h

Measured: inhibition of SARS-CoV-2 cytopathic effect

COCCc1ccc(OCC(O)CNC(C)C)cc1 (stereo not given) [metoprolol]
inactive: 1 nM 2% | 8.33 nM 1.22% | 100 nM -0.12% | 833.33 nM -0.66% | 10000 nM 1.25%

COc1ccc(-c2coc3cc(O)cc(O)c3c2=O)cc1 [4-methylgenistein]
inactive: 1 nM -1.18% | 8.33 nM -0.05% | 100 nM 0.18% | 833.33 nM -1.7% | 10000 nM 2.29%

COC(=O)[C@@H](N)CCCNC(=N)N[N+](=O)[O-]
inactive: 1 nM 0.94% | 8.33 nM -2.09% | 100 nM -1.83% | 833.33 nM -3.06% | 10000 nM -0.4%

CN(Cc1cc(Br)cc(Br)c1N)C1CCCCC1 [bromhexine]
inactive: 1 nM 0.85% | 8.33 nM 0.02% | 100 nM 2.7% | 833.33 nM 3.11% | 10000 nM 11.6%

O=[N+]([O-])c1ncc[nH]1 [azomycin-(2-nitroimidazole)]
inactive: 1 nM 1.8% | 8.33 nM 1.77% | 100 nM 0.86% | 833.33 nM 2.21% | 10000 nM -0.1%

CNCC(O)c1ccc(OC(=O)C(C)(C)C)c(OC(=O)C(C)(C)C)c1 (stereo not given) [dipivefrine]
inactive: 1 nM 0.87% | 8.33 nM 3.76% | 100 nM 1.77% | 833.33 nM 1.42% | 10000 nM 0.56%

C=C(C)[C@@H]1[C@H]2OC(=O)[C@@H]1[C@]1(O)C[C@H]3O[C@]34C(=O)O[C@H]2[C@]14C [picrotoxinin]
inactive: 1 nM -2.53% | 8.33 nM -1.67% | 100 nM -2.12% | 833.33 nM -3.39% | 10000 nM -2.53%

COC(=O)CCC(=O)CN [methyl-aminolevulinate]
inactive: 1 nM 2.97% | 8.33 nM 2.46% | 100 nM 1.49% | 833.33 nM 3.55% | 10000 nM 5.12%

CC1(C)OC(=O)NC1=O [dimethadione]
inactive: 1 nM -1.41% | 8.33 nM -1.5% | 100 nM 0.11% | 833.33 nM 0.78% | 10000 nM 0.15%

CCn1c(=O)[nH]c2ccccc21
inactive: 1 nM -3.62% | 8.33 nM -3.46% | 100 nM -3.83% | 833.33 nM -3.63% | 10000 nM -3.51%
